# According to the supplement of paper PMC6555819:
# What was measured:
# Assay in all cases: PBM binding z-score (relative to random genomic background probes); higher = stronger binding; sequences stand for … in GC…GCGATTGACAGCGTAGAATGAAGG
# [1] = system: PPARg:RXRa DBDmut IVT, anti-RXR (DBD mutation: RXRa K156A/R161A, NR concentration 270 nM, RXRa partner concentration 90 nM)
# How it was run: (§1)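 On custom Agilent 4×180K arrays, double-stranded probes with 34-nt variable regions carried direct-repeat seeds, single-nucleotide variants, half-site ablations or random human genomic background. Ligand-free nuclear receptor dimers were applied for 1 h, and binding was read with antibodies against each partner (one per run). Binding z-scores come from regression-normalized fluorescence, with the random background probes as reference.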
# [2] = system: PPARg:RXRa IVT, anti-PPARg (NR concentration 270 nM, RXRa partner concentration 90 nM)
# How it was run: as §1
# [3] = system: PPARg DBDmut:RXRa IVT, anti-PPARg (DBD mutation: PPARg1 K132A/R137A, NR concentration 270 nM, RXRa partner concentration 90 nM)
# How it was run: as §1
# [4] = system: PPARg DBDmut IVT, anti-PPARg (DBD mutation: PPARg1 K132A/R137A, NR concentration 270 nM)
# How it was run: as §1
# [5] = system: PPARg homodimer (NR concentration 180 nM)
# How it was run: as §1
# [6] = system: PXR:RXRa (NR concentration 270 nM, RXRa partner concentration 90 nM)
# How it was run: as §1
# [7] = system: PXR homodimer (NR concentration 270 nM)
# How it was run: as §1
# [8] = system: RARa:RXR (NR concentration 270 nM, RXRa partner concentration 90 nM)
# How it was run: as §1
# [9] = system: RARa homodimer (NR concentration 270 nM)
# How it was run: as §1
# [10] = system: RARb:RXRa (NR concentration 270 nM, RXRa partner concentration 90 nM)
# How it was run: as §1
# [11] = system: RARb homodimer (NR concentration 270 nM)
# How it was run: as §1
# [12] = system: RARg:RXRa (NR concentration 270 nM, RXRa partner concentration 90 nM)
# How it was run: as §1
# [13] = system: RARg homodimer (NR concentration 270 nM)
# How it was run: as §1
# [14] = system: RXRa DBDmut IVT, anti-RXR (DBD mutation: RXRa K156A/R161A, NR concentration 90 nM)
# How it was run: as §1
# [15] = system: RXRa homodimer (NR concentration 180 nM)
# How it was run: as §1
# [16] = system: THRa:RXRa (NR concentration 90 nM, RXRa partner concentration 90 nM)
# How it was run: as §1
# [17] = system: THRa homodimer (NR concentration 90 nM)
# How it was run: as §1
# [18] = system: VDR homodimer (NR concentration 270 nM)
# How it was run: as §1
Sequence,PBM binding z-score [1],PBM binding z-score [2],PBM binding z-score [3],PBM binding z-score [4],PBM binding z-score [5],PBM binding z-score [6],PBM binding z-score [7],PBM binding z-score [8],PBM binding z-score [9],PBM binding z-score [10],PBM binding z-score [11],PBM binding z-score [12],PBM binding z-score [13],PBM binding z-score [14],PBM binding z-score [15],PBM binding z-score [16],PBM binding z-score [17],PBM binding z-score [18]
TCTGCTATGTCAGTTGGTCAGCTAACGAGCTGCC,0.621,0.807,-0.394,0.0922,-0.53,-0.0982,-1.36,-0.0374,-1.02,0.481,0.0404,-0.0925,-0.134,0.0834,-0.0847,-0.538,-1.16,-0.982
AGAACGAGGGCACGCTCAGTTGATAGCAGAGTAG,3.98,4.09,0.654,0.271,0.0615,0.642,0.028,0.591,-0.377,2.64,1.02,1.9,2.25,1.94,1.28,1.82,-0.0296,0.752
CAAACTAGGTCAAAGGGCAAAGTCGAGCCAACCA,8.37,8.59,2.1,1.17,2.46,4.09,0.769,6.57,0.986,4.51,3.81,6.04,5.28,1.76,7.35,3.56,0.847,1.06
TCTGTTAGTTGATTAGGGCAACCGAAACAGCGGA,1.71,1.89,1.51,1.52,1.09,0.57,0.354,0.456,0.969,1.19,0.861,0.9,0.978,0.605,0.318,0.839,0.442,0.324
ATATTTAGGTTATCGGGTCATTCAGTTTGCGCAT,6.89,6.64,4.67,4.42,4.15,3.9,8.95,4.06,4.33,2.93,3.44,3.54,2.82,1.92,3.57,3.62,3.93,4.95
TTACCAAGGTGAAGCTCGTTGATCCCTCTGTAGA,1.63,2.34,-0.257,-0.63,-0.515,-0.27,-0.88,0.172,-0.72,1.29,0.199,0.159,-0.0803,-0.864,0.473,1.57,0.166,-0.835
GCTAGCAGGCCATTTGGGTCACTTAATGACGGGC,1.56,1.89,-0.44,-0.938,-0.528,0.407,-0.077,0.758,-1.06,1.3,1.82,0.913,1.22,-0.0616,0.684,1.79,0.181,0.405
CCAGACAGGTGAGAAGGTAACTCCGCCTCGATTA,1.06,0.448,-0.414,-1.08,0.567,-0.515,-0.154,0.0222,0.152,0.539,0.57,0.45,0.417,-0.0199,0.0477,0.0136,0.252,-0.0348
GCTATTAGTTGAAATGGCAACCGAATGATTCTCG,0.598,-0.104,0.641,0.526,0.501,-0.119,0.359,-0.166,0.404,-0.346,-0.503,-0.0997,0.311,0.893,-0.164,-0.279,-0.241,0.0264
CGTCAAAGTTCAACTACGGTAACGTAAAGCACGC,0.132,1.78,0.517,0.931,3.69,5.14,3.79,4.38,2.22,5.2,4.21,5.89,6.48,4.64,5.18,4.23,-0.22,3.69
CCTACTGGGCCAAAGATCATTGATTCCAATGCTC,4.33,4.24,-0.277,0.286,0.269,-0.408,-0.738,-0.185,-0.399,-0.0314,-0.626,0.0876,-0.132,-0.275,0.0908,-0.415,-0.657,-0.324
TGAATGAGGTTAAAGATCAGGAAACGTGGCGTCG,2.17,3.35,0.769,0.42,1.22,2.17,-0.325,3.49,-0.294,1.94,0.6,2.53,1.23,1.25,3.88,2.41,0.21,0.62
ACAGACAGGTGATGAAGGTAACTTAGGCTATCAT,0.373,0.171,0.414,0.165,0.0231,-0.0368,-0.316,0.217,0.132,0.163,0.348,0.286,0.467,-0.093,0.298,0.532,0.0402,0.0918
TCTTGTAGATCAACAGGAGGATAAGAAAGATCGA,1.64,0.232,0.62,0.57,0.00545,0.187,0.0396,0.295,-0.0742,-0.284,-0.517,0.227,0.396,0.36,0.432,0.177,-0.392,-0.362
GCTGCTCGGTCAGGTTGGTCAGCTAACGGGTACG,-0.244,-0.303,-1.15,-1.51,-0.397,-0.721,-0.841,-0.696,-0.978,1.94,1.53,0.691,2.11,-0.37,-0.405,-0.155,-0.287,-0.476
ATATGTAGTTTAGCTGGGGTCATTCAGACTAGGC,1.04,1.41,1.71,2.11,1.95,5.98,3.93,5.81,1.36,2.74,3.66,3.73,2.48,2.23,5.23,4.49,3.19,5.03
CGTCCAAGGTCAAGGTCTGTGAAAGAGACTCGAA,3.42,3.88,2.1,0.39,4.29,3.72,0.462,4.54,1.7,5.24,3.88,6.09,6.55,3.21,5.2,3.83,2.46,1.78
TCAAATAGGTAAACAGGTGAAAGTCCGTAAGTTA,4.13,3.99,0.833,0.995,1.07,0.682,0.0929,1.16,1.7,0.892,0.737,0.645,0.221,1.46,1.15,0.783,0.141,0.236
ATATGTAGGTTATCAGGTCATTCAGTTTGCGCAT,7.41,7.44,1.79,2.79,2.91,3.44,9.35,3.2,2.11,2.86,3.6,3.19,2.93,1.91,3.12,3.72,3.81,3.81
TCTAGCAGGCCAGAGGGTCTCTCAAGAGGTACGG,0.543,-0.453,-1.92,-1.94,-0.634,-0.569,-1.12,-0.436,-0.894,-0.239,-0.406,-0.564,-0.595,-0.155,-0.223,-1.48,-0.98,-0.83
CCGCCTGGGGCAAAGGTTACCATACTCAGTACGA,0.0766,3.23,-0.483,-0.8,2.34,2.62,-0.268,4.07,0.0335,2.47,2.28,3.48,1.78,-0.0654,3.55,2.05,0.443,0.257
ATCGAAAGGTCGTGAGATGAGTATACAGAAAGGC,-0.3,1.61,1.59,1.02,1.18,3,0.0556,3.62,0.436,3.91,2.35,4.27,3.47,0.915,5.21,2.19,-0.531,0.66
TCTAGCAGGCCAGAGGGTGACTCAAGAGGTACGG,0.764,0.183,-1.35,-1.1,-0.406,-0.274,-0.839,-0.247,-1.15,0.306,0.225,0.176,-0.109,-0.237,0.486,-0.0515,-0.795,-0.534
AGTCAAAGTACACTAGGTAACGTAAGATTCAGCT,1.45,2.33,0.868,0.545,-0.165,-0.253,-0.00521,-0.109,0.688,0.988,0.288,0.245,0.909,1.11,0.318,0.479,-0.0974,0.127
ATCGCAAGGTCGAGGTGAGTATAGAGAAAGGGAA,-0.0497,1.28,0.589,-0.0017,-0.0351,1.04,-0.378,1.52,-0.173,2.75,1.76,2.55,2.56,0.563,2.35,2.62,0.694,0.322
AGAACTAGGGCACGCTGAGTTGATAGCAGAGTAG,8.03,7.98,3.17,2.05,0.0464,0.214,-0.312,-0.11,-0.599,1.58,0.535,0.967,1.49,-0.125,0.504,0.309,-0.568,0.21
TAAATGAGGTTATAAGATCAGGGAACGTTGCAAA,2.84,2.73,1.59,1.61,0.912,1,0.251,1.62,0.307,1.33,0.147,1.79,0.975,1.21,2.24,1.9,0.348,0.859
CCTACTGGGCCTTCAGGTCATTGATATCAACGTT,2.17,2.64,0.207,0.0216,1.5,1.47,0.552,1.5,-0.361,1.7,2.18,1.13,1.39,-0.0421,0.791,3.15,3.23,1.64
CCTTACAGGTCACTGACAGGTTATAGCATTTGGA,4.62,4.34,1.33,1.38,3.27,3.86,0.606,4.73,2.15,4.67,3.83,5.94,5.46,2.62,4.91,3.28,0.808,1.41
